Laboratory results: PubChem BioAssay
Results filed as inconclusive are left out. Calls of active or inactive are those of the source.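 Rule for the calls, unless noted: active = growth inhibition above 25% in both replicates, a cutoff set 3 SD above the mean; inconclusive = above 25% in only one replicate; inactive = the rest.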

Key:
[1] = reducers of endogenous Her2 protein level, primary screen, SKBR3 breast tumor cells, AlphaScreen, ATP viability (AID 461;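 active = Her2 level under about 52% in both replicate screens, with viability over 70% of control, limit read from the data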;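 for Her2 level: lower value means less Her2 protein in the cells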;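 for viability: percent of carrier control wells set as 100% viability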); conditions: 18-24 h, measured here: SKBR3 viability, ATP luminescence, at 10 µM
[2] = biological target: Receptor tyrosine-protein kinase erbB-2 (Homo sapiens) (UniProt P04626); assay: as above; conditions: 18-24 h, at 10 µM, stronger effect = lower value
Sequence of Receptor tyrosine-protein kinase erbB-2 (Homo sapiens) (P04626 whole entry, looked up): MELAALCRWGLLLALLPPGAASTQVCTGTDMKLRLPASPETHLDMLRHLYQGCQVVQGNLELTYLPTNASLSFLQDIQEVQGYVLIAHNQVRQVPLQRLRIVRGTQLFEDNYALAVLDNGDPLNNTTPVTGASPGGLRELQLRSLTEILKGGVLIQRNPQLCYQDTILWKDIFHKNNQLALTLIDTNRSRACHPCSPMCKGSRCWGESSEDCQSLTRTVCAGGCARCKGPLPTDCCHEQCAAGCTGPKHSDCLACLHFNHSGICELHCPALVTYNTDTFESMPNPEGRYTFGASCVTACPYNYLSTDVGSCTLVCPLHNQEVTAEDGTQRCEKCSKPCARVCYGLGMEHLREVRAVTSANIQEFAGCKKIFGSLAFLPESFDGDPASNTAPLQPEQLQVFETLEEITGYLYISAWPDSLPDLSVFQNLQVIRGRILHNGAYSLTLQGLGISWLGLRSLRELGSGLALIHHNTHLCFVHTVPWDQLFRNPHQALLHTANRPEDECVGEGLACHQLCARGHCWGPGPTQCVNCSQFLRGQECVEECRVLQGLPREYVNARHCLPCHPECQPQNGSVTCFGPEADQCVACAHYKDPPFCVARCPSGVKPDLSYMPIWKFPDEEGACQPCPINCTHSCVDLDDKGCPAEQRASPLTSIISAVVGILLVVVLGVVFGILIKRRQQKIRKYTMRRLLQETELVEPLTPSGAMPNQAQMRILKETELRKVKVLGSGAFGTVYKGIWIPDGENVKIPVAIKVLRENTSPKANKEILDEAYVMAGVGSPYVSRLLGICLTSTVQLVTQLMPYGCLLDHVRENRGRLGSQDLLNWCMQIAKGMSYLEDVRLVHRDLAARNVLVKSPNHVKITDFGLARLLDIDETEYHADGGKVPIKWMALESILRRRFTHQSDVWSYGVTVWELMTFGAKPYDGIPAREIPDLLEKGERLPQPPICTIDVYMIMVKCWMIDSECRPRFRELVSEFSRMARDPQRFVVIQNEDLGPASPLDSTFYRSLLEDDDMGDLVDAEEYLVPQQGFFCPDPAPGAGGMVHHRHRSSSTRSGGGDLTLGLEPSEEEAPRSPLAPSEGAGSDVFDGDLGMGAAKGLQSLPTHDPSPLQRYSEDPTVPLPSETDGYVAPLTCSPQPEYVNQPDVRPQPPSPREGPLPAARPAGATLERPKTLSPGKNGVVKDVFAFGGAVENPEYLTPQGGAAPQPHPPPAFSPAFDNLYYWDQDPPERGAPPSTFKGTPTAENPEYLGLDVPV

[3] = SK-BR-3 cell growth inhibitors, pilot screen, 24 h, human (AID 572;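 active = viability at or below 10% of carrier control in both of two separate runs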;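 note: compound exposure lasted between 18 and 24 h rather than exactly 24 h; 100% = carrier-treated control wells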); conditions: SK-BR-3 viability, CellTiter-Glo luminescence, at 10 µM, stronger effect = lower value
[4] = HUVEC growth inhibition – cell-based, human, primary screen (AID 575;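 active = viability at or below 30% in both replicate assays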;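 note: 100% = median of untreated cell wells with 0.1% DMSO on each plate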); conditions: HUVEC proliferation, CellTiter-Glo luminescence, 72 h; at 10 µM; stronger effect = lower value
[5] = growth inhibitors of H69AR lung tumor, primary screen, human, duplicate replicates (AID 580;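 active = viability at or under a set limit in both replicates, limit being median viability minus 3 SD, cut at about 48% in these data, passing the limit was not always enough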;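 note: 100% = mean luminescence of untreated wells and 0% = no signal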); conditions: H69AR lung tumor cells viability, ATP luminescence, 72 h; at 10 µM; stronger effect = lower value
[6] = reversal of MRP1-mediated doxorubicin resistance, pilot screen, H69AR cells, doxorubicin co-treatment (AID 601;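 active = viability loss from added drug above about 55%, and viability with drug at most 40%, in both replicates, limit read from the data, passing the limit was not always enough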); conditions: CellTiter-Glo, 72 h, at 10 µM; for differential viability (reversal): stronger effect = higher value
[7] = 384-well plate pilot, post-Golgi transport modulator project, inhibition of yeast transport mutant growth (AID 636; in the data active = inhibition above about 31%); conditions: absorbance 615 nm, about 18 h, stronger effect = higher value
[8] = growth suppression of yeast trafficking mutant, preliminary HTS, modulators of trafficking downstream of Golgi apparatus project, 1536-format plate, OD 615 nm (AID 637; in the data active = inhibition above about 30%); conditions: yeast transport mutant growth, absorbance 615 nm, 18 h; stronger effect = higher value
[9] = OD615 S. cerevisiae growth inhibition, permissive medium, pilot counter-assay, permissive growth control for S. cerevisiae lifespan shortening project (AID 705); conditions: OD615, 24 h, at 10 µM, stronger effect = higher value
[10] = Restrictive medium S. cerevisiae growth inhibition, OD615, pilot screen of yeast lifespan reduction project, restrictive growth control (AID 706;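 active = growth inhibition above a set limit, 3 SD over mean compound inhibition, in both replicates, cut at about 43% in these data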;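 note: modified DeaD lifespan yeast strain shifted to restrictive glucose medium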); conditions: OD615, 48 h, at 10 µM, stronger effect = higher value
[11] = viability gain of MRP-1-high H69AR cells under doxorubicin, pilot screen, MRP-1 activator project, CellTiter-Glo, duplicate (AID 807;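 active = viability increase at or above a cutoff of the median across tested compounds plus 3 SD, cut at about 8.5% in these data, passing the limit was not always enough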;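 note: compound pretreatment 18-22 h then 72 h combined with doxorubicin; 0% = doxorubicin alone and 100% = vehicle without doxorubicin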); conditions: H69AR viability with doxorubicin, CellTiter-Glo luminescence; at 10 µM; stronger effect = higher value
[12] = growth suppression of beta-catenin knockout HCT116, pilot screen, human colon tumor cells (AID 823;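 active = cell viability at or below a set limit in both duplicate runs, the limit being the all-compound median minus 4 SD, cut at about 23% in these data, passing the limit was not always enough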;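 note: 0% = wells killed by 20 µM Hyamine and 100% = untreated DMSO cell wells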); conditions: CellTiter-Glo, 60 h, at 10 µM, stronger effect = lower value
[13] = growth suppression of PTEN-deleted HCT116, pilot screen, cell-based, HCT116 clonal line, CellTiter-Glo (AID 824;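 active = viability at or below 27.92% in each of two runs, the all-compound median minus 4 SD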;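 note: 0% = 20 µM Hyamine control and 100% = vehicle cell control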); conditions: 60 h, at 10 µM, stronger effect = lower value
[14] = inhibitors of the yeast RAM network, pilot screen, dse1pr::URA3 reporter, 5-FOA selection (AID 869;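 active = inhibition over a set limit, the all-compound mean plus 3 SD, in both replicate runs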;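 note: 0% = DMSO wells with no growth and 100% = 10 µM 1-NA-PP1 with full growth; RAM network block rescues cells from 5-FOA so hits raise OD615 growth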); conditions: S. cerevisiae dse1pr::URA3 5-FOA growth, OD615, 2 d; at 10 µM; stronger effect = higher value; strain carries analog-sensitive mutant Cbk1 kinase
[15] = RAM signaling pathway blockade in yeast – S. cerevisiae, Pdr1DBD-CYC8 efflux-inhibited sensitized strain, primary screen (AID 1298;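 active = RAM network inhibition above 8.4% in each of two replicates, 3 SD over the compound average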;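 note: 0% = DMSO untreated cells without growth and 100% = 10 µM 1-NA-PP1 full growth; higher means more yeast growth rescued from 5-FOA killing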); conditions: S. cerevisiae cbk1-as DSE1-URA3 strain, 5-FOA growth OD615, 2 d; at 50 µM; stronger effect = higher value
[16] = H69AR cells + 2 uM doxorubicin, measured here: viability with 2 uM doxorubicin, stronger effect = lower value
[17] = H69AR cells, compound alone cytotoxicity

Row | Structure (SMILES) | viability [1] | Her2 level [2] | viability [3] | viability [4] | viability [5] | differential viability (reversal) ([6]; H69AR cells + 2 uM doxorubicin) | viability [6, 16] | viability [6, 17] | inhibition [7] | inhibition [8] | growth inhibition [9] | growth inhibition [10] | viability increase [11] | viability [12] | viability [13] | inhibition [14] | RAM network inhibition [15]
1 | CC(C)(C)NC(=O)Cn1c(=O)oc2ccc(Cl)cc21 | 96% | 104% (inactive) | 96% (inactive) | 96.5% (inactive) | 92.9% (inactive) | 28.8% (inactive) | 64.1% | 92.9% | -2.4% (inactive) | 0.83% (inactive) | 5.54% (inactive) | 5.01% (inactive) | -4.63% (inactive) | 106% (inactive) | 100% (inactive) | 0.38% (inactive) | 7.56% (inactive)
2 | N#CCCN1CCN(S(=O)(=O)c2ccc(S(=O)(=O)NC3CCCCC3)cc2)CC1 | 103% | 105% (inactive) | 103% (inactive) | 98.9% (inactive) | 100% (inactive) | 12.5% (inactive) | 87.5% | 100% | -2.69% (inactive) | 3.67% (inactive) | -1.9% (inactive) | -5.03% (inactive) | -0.74% (inactive) | 103% (inactive) | 97.8% (inactive) | 1.02% (inactive) | 5.92% (inactive)
3 | CCOC(=O)c1[nH]c(C)c(C(=O)Nc2ccc(Cl)cc2)c1C | 88.5% | 109% (inactive) | 88.5% (inactive) | 73.3% (inactive) | 85.9% (inactive) | -7.14% (inactive) | 93% | 85.9% | 1.92% (inactive) | 0.17% (inactive) | -1.96% (inactive) | 2.55% (inactive) | 2.64% (inactive) | 96.7% (inactive) | 95.2% (inactive) | 1.79% (inactive) | 3.1% (inactive)
4 | CCCSc1nnc(N2C(=O)CC(c3ccsc3)C3=C2CCCC3=O)s1 (stereo not drawn) | 92.5% | 100% (inactive) | 92.5% (inactive) | 93.8% (inactive) | 92.7% (inactive) | 0.73% (inactive) | 91.9% | 92.7% | -5.87% (inactive) | -4.5% (inactive) | -3.18% (inactive) | -7.41% (inactive) | -0.83% (inactive) | 99.4% (inactive) | 89.6% (inactive) | 0.25% (inactive) | 7.67% (inactive)
5 | Oc1ccc(Cl)cc1-c1cc(-c2ccccc2)n[nH]1 | 55.5% | 61% (inactive) | 55.5% (inactive) | 7.56% (active) | 6.37% (active) | -7.55% (inactive) | 13.9% | 6.37% | -0.53% (inactive) | 100% (active) | -1.5% (inactive) | -6.9% (inactive) | -7.82% (inactive) | 16% (active) | 23.1% (active) | 1.59% (inactive) | 8.32% (inactive)
6 | COc1ccc(N(CC(=O)Nc2cc(C)ccc2C)S(=O)(=O)c2c(C)nn(C)c2C)cc1 | 92% | 114% (inactive) | 92% (inactive) | 73.8% (inactive) | 93.2% (inactive) | -0.425% (inactive) | 93.6% | 93.2% | -0.38% (inactive) | -3% (inactive) | -7.38% (inactive) | -20.5% (inactive) | -2.75% (inactive) | 83.8% (inactive) | 80.3% (inactive) | 0.14% (inactive) | 7.15% (inactive)
7 | CCOCCn1c(CN2CCN(CC)CC2)nc2c1c(=O)n(C)c(=O)n2C | 121% | 109% (inactive) | 121% (inactive) | 94.2% (inactive) | 91.8% (inactive) | 4.7% (inactive) | 87.1% | 91.8% | -1.6% (inactive) | -4.33% (inactive) | 5.99% (inactive) | 1.91% (inactive) | -1.7% (inactive) | 103% (inactive) | 97.6% (inactive) | 1.31% (inactive) | -1.34% (inactive)
8 | CCOc1ccc(NC(=O)CSc2nnc(COc3c(C)cccc3C)o2)cc1 | 95% | 102% (inactive) | 95% (inactive) | 86.7% (inactive) | 80.6% (inactive) | -5.7% (inactive) | 86.3% | 80.6% | -4.93% (inactive) | -2.83% (inactive) | -9.38% (inactive) | -14.3% (inactive) | -1.9% (inactive) | 98.9% (inactive) | 98.3% (inactive) | 3.71% (inactive) | 8.74% (inactive)
9 | CC1=C(C(=O)Nc2cccnc2)C(c2ccc(C(C)C)cc2)n2ncnc2N1 (stereo not drawn) | 89.5% | 105% (inactive) | 89.5% (inactive) | 103% (inactive) | 97.8% (inactive) | 26.7% (inactive) | 71.1% | 97.8% | -2.13% (inactive) | -2.83% (inactive) | -9.26% (inactive) | -12.1% (inactive) | -3.03% (inactive) | 96.6% (inactive) | 102% (inactive) | 0.44% (inactive) | 1.4% (inactive)
